Results on eight molecules are retold here after PubChem BioAssay (Tox21).

Molecules are shown by their SMILES. Unmarked numbers belong to inactive results. Records with an inconclusive call do not appear. The source made the active and inactive calls. Unless noted, the call rests on the fitted dose curve; in most records, active means well fitted curve in the direction sought with a large enough effect in the repeat runs; inconclusive means weak or mixed curves; inactive means no such curve, though single readings can be large; an effect the other way counts as inactive or inconclusive.

For experiment [1], the target named is Luciferin 4-monooxygenase (Photinus pyralis) (UniProt P08659). As to the kind of experiment: qHTS assay to identify small molecule inhibitors of firefly luciferase (AID 1224835). Further: nearly all actives have a fitted effect of over 25% in size. Further: potency means the concentration at half of the fitted maximal effect. On activity change, negative = inhibition: on the % scale 0 is the no-effect control and ±100 the full control effect. A digest of the protocol:
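Biochemical qHTS: compounds run as interplate titrations against purified firefly enzyme, with D-luciferin and ATP each at its KM concentration. Light output recorded by CCD imaging.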
(In general: Quantitative high-throughput screening tests each substance at several concentrations.)

Experiment [2] is described as follows: qHTS assay to identify small molecule agonists of the constitutive androstane receptor (CAR) signaling pathway - cell viability counter screen (AID 1224836). Further: on the % scale 0 is the no-effect control and ±100 the full control effect; nearly all actives have a fitted effect of over 45% in size. In a few lines: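 23 h treatment, 37 C, 5% CO2. Cell line: HepG2 stably expressing hCAR with a CYP2B6-2.2kb construct. Co-treatment: PK11195, 0.75 uM final. Read-out: CellTiter-Fluor fluorescence intensity.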

A short description of experiment [3]: qHTS assay to identify small molecule antagonists of the constitutive androstane receptor (CAR) signaling pathway - cell viability counter screen (AID 1224837). Further: on the % scale 0 is the no-effect control and ±100 the full control effect; nearly all actives have a fitted effect of over 45% in size. A digest of the protocol:
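Using CellTiter-Fluor, viability is scored in HepG2 cells stably carrying hCAR and a 2.2kb CYP2B6 reporter after 23 hr compound exposure across 15 concentrations, with CITCO present at 50 nM.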

In experiment [4] the target is Nuclear receptor subfamily 1 group I member 3 (Homo sapiens) (UniProt Q14994). Put plainly: qHTS assay to identify small molecule agonists of the constitutive androstane receptor (CAR) signaling pathway (AID 1224839). Further: nearly all actives have a fitted effect of over 15% in size. Further: potency means the concentration at half of the fitted maximal effect.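 On activation: HepG2 cells stably carrying human CAR and a CYP2B6 luciferase reporter; on the % scale 0 is the no-effect control and ±100 the full control effect.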 A digest of the protocol: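 Compounds tested at 15 concentrations on HepG2 cells stably harbouring hCAR and CYP2B6-2.2kb reporter constructs, co-treated with PK11195 (0.75 uM final), 24 h at 37 C; luminescent reporter signal quantified.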

Experiment [5] can be described thus: qHTS assay to identify small molecule antagonists of the estrogen related receptor signaling pathway with the pleiotropic PPARgamma coactivator (PGC) from Tox21 10K library - cell viability counter screen (AID 1224840; active means well fitted cell-killing curve with a large enough effect in the repeat runs, not every such curve was filed as active; further: on the % scale 0 is the no-effect control and ±100 the full control effect; nearly all actives have a fitted effect of over 40% in size). In a few lines: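 Here the PGC/ERR cells serve as a cytotoxicity control: they are exposed to compounds for 17.5 hours at 37 C, and live-cell signal is quantified using CellTiter-Fluor fluorescence.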

In experiment [6] the target is Thyrotropin receptor (Homo sapiens) (UniProt P16473). Put plainly: qHTS assay to identify small molecule agonists of the thyroid stimulating hormone receptor (TSHR) signaling pathway (AID 1224843; calls by dose curve; further: on the % scale 0 is the no-effect control and ±100 the full control effect; nearly all actives have a fitted effect of over 45% in size). In a few lines:
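TSHR-HEK293 cells in agonist mode, 30 min room-temperature step, then cAMP measured by competitive HTRF (cAMP-d2 with anti-cAMP cryptate) after 1 h at room temperature. Tested at 15 concentrations in triplicate.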

Experiment [7] in a line: qHTS assay to identify small molecule agonists of the hypoxia (HIF-1) signaling pathway - cell viability counter screen (AID 1224844; calls by dose curve; further: on the % scale 0 is the no-effect control and ±100 the full control effect; nearly all actives have a fitted effect of over 50% in size). In a few lines: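 Multiplexed with the HRE beta-lactamase assay, this viability read used CellTiter-Glo luminescence (30 min, RT) on HRE-bla ME-180 cells treated 17 hrs with compounds in 0.5% dialyzed FBS medium.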
Experiment [8] can be described thus: qHTS assay to identify small molecule agonists of H2AX (AID 1224845; active means well fitted activation curve with a large enough effect in the signal ratio in the repeat runs, not every such curve was filed as active; the % refers to the signal ratio; further: potency means the concentration at half of the fitted maximal effect; on activation (H2AX phosphorylation): on the % scale 0 is the no-effect control and ±100 the full control effect). A digest of the protocol:
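Wild-type CHO-K1 cells, plated overnight, exposed 3hr at 37C to 15 concentrations (0.76% DMSO final). Lysed, then HTRF anti-pH2AX (S139) cryptate and anti-H2AX-d2 antibodies, 24 hr room temperature; 665/620 nm emission read.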

Experiment [9] can be described thus: qHTS assay to identify small molecule agonists of H2AX - cell viability counter screen (AID 1224847; calls by dose curve; further: top concentration of the series differs between compounds; on the % scale 0 is the no-effect control and ±100 the full control effect; nearly all actives have a fitted effect of over 30% in size). A digest of the protocol: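 Compounds tested at 15 concentrations were incubated 3 hr at 37C with wild-type CHO-K1 cells; cellular ATP-based luminescence (CellTiter-Glo) indicated viability.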
Experiment [10] can be described thus: qHTS RealTime-Glo MT Cell Viability Assay in HepG2 cells - 24 hour (AID 1224867). Further: on the % scale 0 is the no-effect control and ±100 the full control effect; nearly all actives have a fitted effect of over 50% in size. In a few lines: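 Cells + NanoLuc/prosubstrate dispensed (600 cells/well) → 5 h at 37 C/5% CO2 → compounds in DMSO transferred → 40 h incubation at 37 C, luminescence read at 0, 8, 16, 24, 32, 40 h.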
A short description of experiment [11]: qHTS RealTime-Glo MT Cell Viability Assay in HEK293 cells - 32 hour (AID 1224868). Further: nearly all actives have a fitted effect of over 50% in size. Further: potency means the concentration at half of the fitted maximal effect. A digest of the protocol: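 Tox21 10K qHTS, HEK293, 600 cells/well, RealTime-Glo reagent co-dispensed with cells; 5 h preincubation, compound by pintool, 37 C, luminescence at 0–40 h.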
Experiment [12] is described as follows: A CellTox Green Cytotoxicity Assay to monitor cytotoxicity in HEK293 cells - 0 hour (AID 1224869). Further: on the % scale 0 is the no-effect control and ±100 the full control effect; nearly all actives have a fitted effect of over 50% in size. A digest of the protocol:
(§1)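 Seeding of HEK293 cells together with cytotoxicity dye preceded a 5 h incubation at 37 C/5% CO2. Test compounds in DMSO were then added and fluorescence monitored across 40 h.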

A short description of experiment [13]: A CellTox Green Cytotoxicity Assay to monitor cytotoxicity in HEK293 cells - 40 hour (AID 1224871). Further: nearly all actives have a fitted effect of over 45% in size. Further: potency means the concentration at half of the fitted maximal effect. A digest of the protocol: as §1
Experiment [14] can be described thus: qHTS assay to identify small molecule agonists of the estrogen related receptor signaling pathway with the pleiotropic PPARgamma coactivator (PGC) from Tox21 10K library (AID 1224842). Further: potency means the concentration at half of the fitted maximal effect; nearly all actives have a fitted effect of over 15% in size. A digest of the protocol:
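PGC/ERR reporter cell line, 2,000 cells per well, incubated 6 h at 37 C before 23 nL compound in DMSO was added. After 18 h at 37 C, One-Glo luminescence read following 30 min at room temperature.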

Experiment [15] can be described thus: qHTS assay to identify small molecule antagonists of the estrogen related receptor (ERR) signaling pathway from Tox21 library (AID 1224848). A digest of the protocol:
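ERR reporter cell line (from NTP) seeded 2,000 cells/well, rested 6 h at 37 C/5% CO2, then pin-dosed with compounds in DMSO. After 18 h at 37 C, ONE-Glo added; luminescence read after 30 min at room temperature.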

The nature of experiment [16]: qHTS assay to identify small molecule agonists of the estrogen related receptor (ERR) signaling pathway from Tox21 library (AID 1224849; calls by dose curve; further: on the % scale 0 is the no-effect control and ±100 the full control effect; nearly all actives have a fitted effect of over 15% in size). The conditions noted are these: ERR reporter cell line, ONE-Glo luciferase, 18 h; at 92.4 µM (top of the series) unless noted. In a few lines: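 Six hours post-seeding at 37 C/5% CO2, ERR cells receive DMSO-solubilised compounds; after 18 h at 37 C, ONE-Glo reagent is applied and luminescence recorded.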

Experiment [17] can be described thus: qHTS RealTime-Glo MT Cell Viability Assay in HepG2 cells - 40 hour (AID 1224870). In a few lines:
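HepG2 cells (600/well) mixed with RealTime-Glo MT reagent, settled 5 h at 37 C/5% CO2 before compound addition. Nonlytic NanoLuc luminescence from viable-cell prosubstrate reduction read repeatedly during 40 h treatment at 37 C.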

The nature of experiment [18]: qHTS assay to identify small molecule antagonists of the estrogen related receptor signaling pathway with the pleiotropic PPARgamma coactivator (PGC) from Tox21 10K library (AID 1224841; call rule not given here). In a few lines: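 Each well held 2,000 PGC/ERR cells, pre-incubated six hours (37 C, 5% CO2). Test substances in DMSO were added by pin tool and left for 18 h at 37 C before luciferase detection by One-Glo.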

Experiment [19] can be described thus: qHTS assay to identify small molecule agonists of the hypoxia (HIF-1) signaling pathway (AID 1224846; active means well fitted activation curve with a large enough effect in the signal ratio in the repeat runs, not every such curve was filed as active; the % refers to the signal ratio; further: on the % scale 0 is the no-effect control and ±100 the full control effect). In a few lines:
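Hypoxia-pathway activation was scored as increased beta-lactamase from an HRE-controlled reporter in ME-180 cells; plated at 2,000 cells per well with 0.5% dialyzed FBS, they were exposed 17 hrs to compounds and then given CCF4-AM.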

Chain of Thyrotropin receptor (Homo sapiens) (P16473 whole entry, looked up): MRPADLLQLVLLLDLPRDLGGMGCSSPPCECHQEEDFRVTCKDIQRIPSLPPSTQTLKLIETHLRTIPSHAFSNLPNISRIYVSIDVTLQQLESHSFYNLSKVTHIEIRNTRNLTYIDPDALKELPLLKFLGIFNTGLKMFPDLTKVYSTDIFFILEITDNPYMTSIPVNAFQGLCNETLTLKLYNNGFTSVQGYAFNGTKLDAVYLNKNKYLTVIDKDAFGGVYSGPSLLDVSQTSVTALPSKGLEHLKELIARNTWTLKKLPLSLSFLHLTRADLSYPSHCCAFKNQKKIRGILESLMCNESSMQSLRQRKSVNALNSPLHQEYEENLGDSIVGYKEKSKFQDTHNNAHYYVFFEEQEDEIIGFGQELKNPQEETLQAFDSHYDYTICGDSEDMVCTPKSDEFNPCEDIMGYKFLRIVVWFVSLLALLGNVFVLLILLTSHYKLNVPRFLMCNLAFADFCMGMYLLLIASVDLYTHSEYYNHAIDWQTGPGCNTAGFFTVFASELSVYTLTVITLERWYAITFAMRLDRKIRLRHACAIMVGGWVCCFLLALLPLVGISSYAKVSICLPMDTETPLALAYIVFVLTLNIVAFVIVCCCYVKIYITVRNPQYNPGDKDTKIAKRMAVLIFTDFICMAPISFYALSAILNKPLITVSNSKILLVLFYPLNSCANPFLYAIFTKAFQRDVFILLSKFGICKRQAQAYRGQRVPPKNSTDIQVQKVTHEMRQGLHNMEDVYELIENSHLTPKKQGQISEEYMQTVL
Chain of Luciferin 4-monooxygenase (Photinus pyralis) (P08659 whole entry, looked up): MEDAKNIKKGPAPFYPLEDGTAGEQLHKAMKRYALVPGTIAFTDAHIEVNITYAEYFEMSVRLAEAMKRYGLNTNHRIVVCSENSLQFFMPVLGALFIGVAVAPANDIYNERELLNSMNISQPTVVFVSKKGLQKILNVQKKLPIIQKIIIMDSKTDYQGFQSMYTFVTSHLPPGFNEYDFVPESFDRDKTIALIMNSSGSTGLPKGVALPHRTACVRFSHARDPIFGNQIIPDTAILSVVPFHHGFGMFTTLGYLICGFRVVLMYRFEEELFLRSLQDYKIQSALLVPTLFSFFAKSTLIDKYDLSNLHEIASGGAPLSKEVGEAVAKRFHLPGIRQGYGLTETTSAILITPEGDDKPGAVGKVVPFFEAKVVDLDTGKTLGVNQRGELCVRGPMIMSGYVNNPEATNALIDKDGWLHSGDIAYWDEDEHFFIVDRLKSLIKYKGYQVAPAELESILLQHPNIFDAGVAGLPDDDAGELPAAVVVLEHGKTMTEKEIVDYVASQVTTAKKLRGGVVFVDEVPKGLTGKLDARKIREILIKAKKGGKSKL
Chain of Nuclear receptor subfamily 1 group I member 3 (Homo sapiens) (Q14994 whole entry, looked up): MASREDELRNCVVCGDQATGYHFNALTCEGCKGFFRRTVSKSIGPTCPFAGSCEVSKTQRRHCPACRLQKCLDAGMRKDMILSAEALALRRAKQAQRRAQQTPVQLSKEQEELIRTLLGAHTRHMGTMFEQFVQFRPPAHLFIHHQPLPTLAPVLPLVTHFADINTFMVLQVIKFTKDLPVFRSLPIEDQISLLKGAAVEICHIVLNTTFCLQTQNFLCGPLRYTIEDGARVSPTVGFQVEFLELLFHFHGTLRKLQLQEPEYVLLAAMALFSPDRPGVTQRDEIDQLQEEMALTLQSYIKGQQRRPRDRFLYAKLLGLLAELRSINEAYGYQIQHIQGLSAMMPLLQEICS

For `CC(=O)N(CC(O)CN(C(C)=O)c1c(I)c(C(=O)NCC(O)CO)c(I)c(C(=O)NCC(O)CO)c1I)c1c(I)c(C(=O)NCC(O)CO)c(I)c(C(=O)NCC(O)CO)c1I` (stereo not given), the Potency result in experiment [1], in experiment [2], in experiment [3], in experiment [4], in experiment [5] and in experiment [6] was “inactive” in each case. In addition, the Potency result in experiment [7], in experiment [8], in experiment [9], in [10], in experiment [11] and in [12] was “inactive” in each case. The Potency result in experiment [13] was “inactive”.
In the case of `COc1ccc(Nc2ccc(OC)cc2)cc1`, the Potency in experiment [1] was 20.4 µM (active); in [14] it was 27.8 µM (active); in experiment [11], 25 µM (active). For the same molecule, the Potency result in [2], in [3], in experiment [5], in [9], in experiment [15] and in experiment [10] was “inactive” in each case. Besides, the Potency entry in experiment [17] and in experiment [13] was “inactive” throughout. In addition, in experiment [16], the activity change, positive = activation was 38% (active).
`COC(=O)c1ccc2cc(C(=O)OC)ccc2c1`: the activity change, negative = inhibition in experiment [1] is -7.06% [at 23.6 µM]. The viability change, negative = cytotoxic in experiment [2] was 6.04% [at 19 µM]; in experiment [5], 1.78% [at 19 µM]. Further, the activity change, negative = cytotoxicity in [3] was -9.38% [at 19 µM]; in experiment [7] it was 1.66% [at 15.8 µM]; in experiment [9] it was 2.5% [at 31.6 µM]; in experiment [10], 2.88% [at 15.8 µM]. The activity, negative = inhibition in experiment [18] is 221% [at 19 µM]; in [15] it was 23.9% [at 19 µM]. The Potency in experiment [14] was 4.44 µM (active). The activation in experiment [6] is 2.3% [at 19 µM]; in experiment [19] it was -0.33% [at 15.8 µM]. Also, the activation (H2AX phosphorylation) in experiment [8] was 0.148% [at 31.6 µM]. Further, the results for the activity change, negative = cytotoxic in experiment [11] and in [17] were -1.06% [at 15.8 µM] and -0.864% [at 15.8 µM], respectively. The cytotoxicity in [12] is 2.02% [at 15.8 µM]. Besides, in [13], the cytotoxicity increase is 3.01% [at 15.8 µM].
`O=Cc1ccc(F)c(Br)c1`: the Potency result in experiment [1], in experiment [2], in [3], in experiment [4], in experiment [5] and in experiment [6] was “inactive” in each case. Also, the Potency result in experiment [7], in [8], in experiment [9], in experiment [10], in [11] and in [12] was “inactive” in each case. The Potency entry in experiment [17] and in experiment [13] was “inactive” throughout. In addition, the result in [19] was inactive.
For `CCCCCCOc1ccc(N)cc1`, the Potency in [1] was 31.7 µM (active); in [4] it was 27.3 µM (active); in experiment [14], 12.2 µM (active); in [8], 56.6 µM (active); in experiment [13], 43.6 µM (active). The Potency result in experiment [2], in [3], in experiment [5], in experiment [18], in experiment [7] and in experiment [15] was “inactive” each time. In addition, the Potency result in [10], in [12] and in [17] was “inactive” in each case. The molecule was called inactive in experiment [19]. Further, in [16], the activity change, positive = activation is 2.67%.
Regarding `C/C(=N\O)[C@@H](C)NCC(C)(C)CN[C@H](C)/C(C)=N/O`, the Potency result in experiment [1], in [2], in experiment [3], in experiment [5], in experiment [6] and in [7] was “inactive” throughout. The Potency result in experiment [8], in experiment [9], in [10], in [11], in experiment [12] and in [17] was “inactive” each time. Further, the Potency entry in [13] is “inactive”. In addition, in experiment [19], the outcome was inactive.
Take `CC1=C(O)C(=O)OC1C` (stereo not given): the Potency result in [1], in experiment [2], in experiment [3], in [4], in [5] and in experiment [6] was “inactive” throughout. Besides, the Potency entry in experiment [7], in [8], in experiment [9], in experiment [10], in experiment [11] and in experiment [17] was “inactive” throughout. The Potency result in experiment [13] was “inactive”. Moreover, in [19], the molecule was called inactive.
As to `C=CC1CO1` (stereo not given), the Potency result in experiment [1], in experiment [2], in [3], in experiment [5], in experiment [6] and in experiment [7] was “inactive” in each case. The Potency result in experiment [8], in experiment [9], in [10], in [11], in experiment [12] and in [17] was “inactive” each time. In [13], the Potency entry was “inactive”. Also, in experiment [19], the call was inactive.
